Measurements taken from PubChem BioAssay AID1224856 (National Center for Advancing Translational Sciences (NCATS), 2016).
Records with an inconclusive call do not appear. A call without a number means that no potency is given here. Active and inactive are the calls of the source. Calls follow the shape of the dose curve; as a rule, active = well fitted curve in the direction sought with a large enough effect; inconclusive = small, poorly fitted or top-dose-only effect, or another doubt; inactive = no such curve, though single readings can be large or run the other way.

Test: Cell viability assay for measurement of the protective activity of small molecules against cell death caused by Zika virus infection in human astrocytes
Settings: human astrocytes ZIKV-induced death, ATP luminescence, 72 h; series mostly up to 46.1 µM
From the text: National Center for Advancing Translational Sciences [NCATS] Johns Hopkins University School of Medicine Florida State University Assay Overview: Zika virus infection causes cell death in certain cell types including human neural progenitor cells (hNPCs), astrocytes, and astrocytoma cell line (SNB-19). This cell viability assay measures the ATP content (level) in human astrocytes using a luminescence readout that is proportional to viable cell numbers. Decrease in the luminescence signal after Zika virus infection indicates the cell death caused by Zika virus. Small molecule inhibitors […] the decreased luminescence signal after Zika virus infection, indicating the protective effect of that small molecule on the cell death caused by Zika virus infection. This observed protective effect of small molecules against Zika virus induced cell death may result from inhibition of virus replication or cellular response to the virus infection.
Assay Protocol Summary: The medium for astrocytes contains AM basal medium (ScienCell, Cat.# 1801), AGS (ScienCell, Cat.# 1801), 10% FBS, and 1% Pen/Strep. The ATP content assay kit (PerkinElmer, Cat.# 6016731) was used to determine cell viability. The reagent was reconstituted and prepared as described by the manufacturer. Cells were seeded in 384- or 1536-well assay plates and cultured at 37 C with 5% CO2 for 16 to 20 hours. The typical cell seeding density in the 1536-well plate assay is 350 cells/well in 3 ul medium for astrocytes in the tissue cultured treated/PDL coated plates. Compounds were added to cells and incubated for one hour before addition of ZIKV solution to cells (2 FFU/cell). After incubation at 37 C with 5% CO2 for 72 hours, the reagent mixture of the ATP content assay kit was added to each well, followed by incubation at room temperature for 10 minutes. The luminescence intensity of the assay plates was measured using a ViewLux plate reader (PerkinElmer). […] The percentage inhibitions of the decreased cell viability by small molecule inhibitors were then calculated.
In the case of NC(N)=NN=C(/C=C/c1ccc([N+](=O)[O-])o1)/C=C/c1ccc([N+](=O)[O-])o1, the Potency is reported as “inactive”.
In the case of C=CCCCCCCCCC(=O)O, the Potency is reported as “inactive”.
In the case of O=c1c(-c2ccc(O)cc2)coc2cc(O)ccc12, the Potency is reported as “inactive”.
In the case of CN1CC(=O)N2C(Cc3c([nH]c4ccccc34)[C@H]2c2ccc3c(c2)OCO3)C1=O (stereo not given in full), the Potency is reported as “inactive”.
With Cc1oncc1C(=O)Nc1ccc(C(F)(F)F)cc1 the Potency was “inactive”.
For CC(C)OC(=O)CCCC=CC[C@@H]1[C@H](C=C[C@@H](O)COc2cccc(C(F)(F)F)c2)[C@H](O)C[C@@H]1O, the Potency was “inactive”.
For CC1(C)OC2=C(C(=O)c3ccccc3C2=O)[C@H](NCc2ccccc2)[C@H]1O, the Potency was “inactive”.
For CC(C(=O)O)c1ccc(-c2ccccc2)c(F)c1 (stereo not given), the Potency was “inactive”.
For CN(C)c1ccc(N=NS(=O)(=O)O)cc1, the Potency was “inactive”.
For COc1ccc(-c2cc(=S)ss2)cc1, the Potency was “inactive”.
In the case of CC(=O)Nc1ccc([C@H](C)C(=O)Nc2ncc(C(C)C)s2)cc1, the Potency is reported as 4.89 µM (active).
For O=C(Nc1ccc(Br)cc1)c1cc(Br)cc(Br)c1O, the Potency was “inactive”.
For C[C@@H](N)c1ccc(C(=O)Nc2ccnc3[nH]ccc23)cc1, the Potency was “inactive”.
In the case of N[C@H](CSC(c1ccccc1)(c1ccccc1)c1ccccc1)C(=O)O, the Potency is reported as “inactive”.
With CC(C)[C@H]1C(=O)N[C@H](CO)Cc2c[nH]c3cccc(c23)N1C the Potency was 1.09 µM (active).
In the case of O=C(O)c1ccccc1NCCc1ccccc1, the Potency is reported as “inactive”.
For COc1cccc2c1C(=O)c1c(O)c3c(c(O)c1C2=O)C[C@@](O)(C(=O)CO)C[C@@H]3O[C@H]1C[C@H](N)[C@H](O[C@@H]2CCCCO2)[C@H](C)O1, the Potency was “inactive”.
In the case of O=c1[nH]nc(Sc2ncc([N+](=O)[O-])s2)n1-c1ccc2c(c1)OCCO2, the Potency is reported as “inactive”.
For O=C1NC(=O)C(=Cc2ccc(-c3ccc(F)cc3)o2)S1, the Potency was “inactive”.
For O=C(Nc1ncc([N+](=O)[O-])s1)c1cccs1, the Potency was “inactive”.
In the case of C/C(=N\O)c1ccc(OCC(=O)N2CCCCC2)cc1, the Potency is reported as “inactive”.
For Cc1c(NC(=O)c2ccc(C(C)(C)C)cc2)cccc1-c1cn(C)c(=O)c(Nc2ccc(C(=O)N3CCOCC3)cc2)n1, the Potency was “inactive”.
For COc1cc(NC(C)CCCN)c2ncccc2c1 (stereo not given), the Potency was “inactive”.
With O=C(Oc1ccccc1)c1cccc(C(=O)Oc2ccccc2)c1 the Potency was “inactive”.
With O=C(OCc1ccccc1)c1ccc(O)cc1 the Potency was “inactive”.
With Cc1nc(-c2ccc(OCC(C)C)c(C#N)c2)sc1C(=O)O the Potency was “inactive”.
For N#C/C(=C\c1ccc(O)c(O)c1)C(=O)Nc1ccccc1, the Potency was “inactive”.
With O=c1c2ccccc2nc2n1CCc1c-2[nH]c2ccccc12 the Potency was “inactive”.
With Cc1cccc(C#Cc2ccccc2)n1 the Potency was “inactive”.
For CC1(C)Cc2c(sc(NC(=S)NC(=O)c3ccccc3)c2C(=O)O)CO1, the Potency was “inactive”.
In the case of S=C(SSC(=S)N1CCCCC1)N1CCCCC1, the Potency is reported as 7.74 µM (active).
With Nc1ccc2c(c1)CN1C(=O)c3ccccc3C1=N2 the Potency was “inactive”.
For Cc1[nH]c(C=C2C(=O)Nc3ccccc32)c(C)c1CCC(=O)O, the Potency was “inactive”.
With CCCCCNC(=O)N1CCC(CN(Cc2ccc(Cl)cc2)Cc2ccc([N+](=O)[O-])s2)C1 (stereo not given) the Potency was “inactive”.
For CNC(=O)c1ccccc1Sc1ccc2c(/C=C/c3ccccn3)n[nH]c2c1, the Potency was “inactive”.
For COc1ccc(-c2coc3cc(O)ccc3c2=O)cc1, the Potency was “inactive”.
In the case of COc1cc2nc(N3CCN(C(=O)C4CCCO4)CC3)nc(N)c2cc1OC (stereo not given), the Potency is reported as “inactive”.
For O=C(Nc1ccc(OC(F)(F)F)cc1)c1sccc1NCc1ccnc2ccccc12, the Potency was “inactive”.
In the case of CN1CC(=O)N/C1=N/C(=O)Nc1cccc(Cl)c1, the Potency is reported as “inactive”.
For O=c1oc2cc(O)ccc2s1, the Potency was “inactive”.
